# Results published in ChEMBL document CHEMBL3988442, “University of Dundee, Small-Polar-MMV Screening Library” (2021).
# Target: Sialic acid-binding Ig-like lectin 9 (Homo sapiens) (UniProt Q9Y336)
# Test: Hs-Siglec9 ALPHAscreen SOP 20170721
# Parameters: scale not given: direction of the effect not stated beside the values
# Settings: 10 µM
# Chain of Sialic acid-binding Ig-like lectin 9 (Homo sapiens) (Q9Y336 whole entry): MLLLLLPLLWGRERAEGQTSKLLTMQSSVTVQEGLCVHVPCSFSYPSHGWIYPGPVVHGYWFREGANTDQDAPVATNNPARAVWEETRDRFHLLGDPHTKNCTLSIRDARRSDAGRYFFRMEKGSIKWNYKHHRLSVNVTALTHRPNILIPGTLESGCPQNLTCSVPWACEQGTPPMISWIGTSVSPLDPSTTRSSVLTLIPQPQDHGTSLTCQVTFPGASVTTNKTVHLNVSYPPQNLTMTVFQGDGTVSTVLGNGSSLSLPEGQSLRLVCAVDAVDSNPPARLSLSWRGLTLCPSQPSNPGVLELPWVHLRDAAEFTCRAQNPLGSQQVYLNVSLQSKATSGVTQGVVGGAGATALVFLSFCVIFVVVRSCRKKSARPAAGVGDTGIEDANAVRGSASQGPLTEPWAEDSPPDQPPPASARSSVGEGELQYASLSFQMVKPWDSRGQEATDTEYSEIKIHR
row,Compound,Percent Effect
1,Cc1cnn(CC2CCCCN2CCC(=O)Nc2cc(C)on2)c1 (centres undefined),0.417%
2,CNS(=O)(=O)Cc1ccc(CNC(=O)Nc2cn[nH]c2)cc1,-12.1%
3,Cc1c(C(=O)NC(CN2CCCC2=O)c2ccccc2)cnn1C (centres undefined),-5.31%
4,O=C(O)c1nnn(-c2ccc(F)c(F)c2)c1-c1ccncc1,-2.68%
5,Cc1ccccc1CCNC(=O)C1CC(=O)N(CC(F)(F)F)C1 (centres undefined),-4.07%
6,CC(C)CN1CCCC2(CCN(C(=O)c3cnccn3)C2)C1 (centres undefined),2.48%
7,O=C(NCC(F)(F)F)C1CSCN1S(=O)(=O)c1ccc(F)cc1 (centres undefined),-0.453%
8,CO[C@@H]1CC[C@H]2[C@H]1OCCN2C(=O)C1=CCCC1,-0.155%
9,COCC1CN(Cc2ccc(C)o2)Cc2cn(C)nc21 (centres undefined),16.5%
10,Cc1cc(NC(=O)CCc2ccsc2)n(C)n1,-1.11%
11,O=C(Cc1ccc(O)c(Cl)c1)N1CCCCC1CCn1cccn1 (centres undefined),26.9%
12,Cc1cnn(CC(C)NCc2csc(-c3ccco3)n2)c1 (centres undefined),-3.77%
13,CCc1nnc2n1CCN(C(=O)c1ccc3nc(C)c(C)nc3c1)C2,3.38%
14,Cc1cc(CN(C)C(=O)NC(C)c2nncn2C)no1 (centres undefined),15.4%
15,COC(=O)CS(=O)(=O)CCC(=O)N1CCCC1c1ccsc1 (centres undefined),21.4%
16,CC(=O)N1CCN(S(=O)(=O)c2ccc(C)c(F)c2)CC1,-1.23%
17,CN(C)C(=O)CN1C[C@@H]2CC[C@H](C1)N(Cc1cc(F)ccc1F)C2,2.19%
18,Cc1nn(C)c(N(C)C)c1CNCc1cccnc1-n1cncn1,1.22%
19,Cn1ccnc1CN1CCCCC1Cn1cccn1 (centres undefined),3.72%
20,COc1cc(C(=O)N2CCC(c3n[nH]c(C4CC4)n3)CC2)ccc1C,-3.19%

row,Compound,Percent Effect
1,O=C(c1cccnc1)N1C[C@@H]2CC[C@H](C1)N(Cc1cccc(Cl)c1F)C2,4.43%
2,Cc1cc(-c2cnn(CCNC(=O)c3cccnc3)c2C2CC2)on1,2.6%
3,N#Cc1ccc(NCCNc2ccc(C(F)(F)F)cn2)nc1,10.9%
4,Cc1nn(C)c(N(C)C)c1CNCc1cccc(CN(C)C(C)C)c1,25.4%
5,Cc1nnc(NC(=O)CN(C)CC2CCCN2c2cccnn2)s1 (centres undefined),17.7%
6,Cc1cc(C(=O)NCc2cccnc2OC(C)C)no1,4.58%
7,OC(CN1CCN(Cc2ccc(F)c(F)c2)CC1)C1CC1 (centres undefined),0.902%
8,Cc1noc(C(C)N2CCN(CCC(=O)N3CCCCC3)CC2)n1 (centres undefined),3.61%
9,CCc1nc2ccccc2c(=O)n1CC1(O)CCN(S(C)(=O)=O)CC1,9.5%
10,Cn1ccc(CN2CCC(CCc3ccc(O)cc3)CC2)cc1=O,0.347%
11,CCCNC(=O)N1CCN(Cc2cc(C)no2)CC1,-2.41%
12,Cc1cccc(OCCC(=O)N2CCN(S(=O)(=O)N(C)C)CC2)c1C,-9.44%
13,Cc1nc2n(n1)CC(NCc1cc(Cl)c3c(c1)OCCCO3)CC2 (centres undefined),11.4%
14,COC(=O)N1CCCN(C(=O)NCc2ccc(Cl)s2)CC1,-2.7%
15,Cc1cc(C2CCCN(CCCNS(C)(=O)=O)C2)n[nH]1 (centres undefined),13.7%
16,CC(C)CC(=O)N1CCCn2cnc(CN3CCCC3=O)c2C1,-3.33%
17,O=C(Nc1ccccn1)N(CCO)Cc1ccsc1,14.4%
18,CCSCCC(=O)Nc1ncn(CC(=O)NCc2ccccc2)n1,16.7%
19,OCCn1nccc1C1CCN(CCCOc2ccc(F)cc2)CC1,3.53%
